Data taken from PubChem BioAssay AID651582 (Sanford-Burnham Center for Chemical Genomics, 2012).
Among all 230,000 compounds or so, about 1,500 (0.65%) were called active.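 How the source made its calls: active means pattern-corrected inhibition of lipid staining of at least 50% with the nuclear-stain viability signal not falling by more than 50%; inactive means the rest, inconclusive results apart.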 This excerpt belongs to a sample that is enriched for actives.

Assay: inhibitors of triacylglycerol accumulation, primary screen, cell-based, uHTS, fluorescence, H9c2 (AID 651582);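 on inhibition: 0% = DMSO wells and 100% = triacsin C control wells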
Settings: H9c2 cells, Nile Red lipid (TAG) fluorescence, at 12.5 µM, cells loaded with 200 µM oleic acid; DAPI nuclei signal change (viability), lower = more cytotoxic: measured here: DAPI nuclei count viability; inhibition: stronger effect = higher value

| SMILES | DAPI nuclei signal change (viability), lower = more cytotoxic [%] | inhibition |
| --- | --- | --- |
| CCN(CC)CCN(C(=O)c1ccc2c(c1)CCCC2)c1nc2c(OC)cccc2s1 | 40 | -1.62% (inactive) |
| COc1ccc(CNC(=O)CNC(=O)c2sc3ccccc3c2Cl)cc1OC | -2.17 | 10.6% (inactive) |
| CN(CC(=O)Nc1ccc(F)cc1)C(=O)c1ccc(-c2ccc(Cl)cc2)o1 | 0.479 | -10.2% (inactive) |
| CCCCCCCCNS(=O)(=O)CCNC1CCCCC1 | -4.65 | 5.91% (inactive) |
| COc1ccc(C(=O)OCC(=O)Nc2cc(C)on2)cc1F | -5.17 | 7.73% (inactive) |
| CS(=O)(=O)c1ccc(C(=O)NNC(=O)c2cccs2)cc1 | -4.79 | -4.25% (inactive) |
| COc1cccc(NC(=O)c2cc(S(=O)(=O)N3CCc4ccccc43)cn2C)c1 | -2.57 | -1.15% (inactive) |
| CN1CCC(N(C)S(=O)(=O)c2ccc(NC(=O)c3cccc(C#N)c3)cc2)CC1 | -3.7 | 15.9% (inactive) |
| C=CCn1c(SCc2c(C)noc2C)nc2sc3c(c2c1=O)CCC(C)C3 (configuration not stated) | -30.5 | 85.1% (active) |
| CN(C(=O)c1cccc(NC(=O)Cc2ccc(NC(=O)C3CCN(C(=O)C4CCCCC4)CC3)cc2)c1)C1CCC1 | -0.027 | -1.1% (inactive) |
| COc1ccc(Oc2c(Cl)cnn(-c3ccccc3)c2=O)cc1 | 2.85 | -4.37% (inactive) |
| CC1(c2ccccc2)CC(C)(C)N(C(=O)c2cc([N+](=O)[O-])cc([N+](=O)[O-])c2)c2ccccc21 (configuration not stated) | -2.38 | 54.1% (active) |
| CC1=C(C(=O)N(C)C)CC(CC(=O)NCCc2ccccn2)C(=O)N1CCC1=CCCCC1 (configuration not stated) | -8.79 | -1.46% (inactive) |
| COc1ccc(-c2cc(NC=O)c3ncc(-c4ccccc4)n3c2)cc1OC | -14.8 | 19.6% (inactive) |
| O=C(OCCN1C(=O)c2ccccc2C1=O)[C@@H]1CC(O)CN1S(=O)(=O)c1ccccc1[N+](=O)[O-] (some centres not stated) | -0.22 | -9.02% (inactive) |
| Cc1cccc(C(=O)Nc2nnc(S(=O)(=O)N3CCCCCC3)s2)c1 | -4.18 | 6.02% (inactive) |
| CC(C)OC(=O)c1ccc(NCc2cc(O)ccc2O)cc1Cl | -60.3 | 108% (inactive) |
| Cc1ccc(-c2nc3ccccc3[nH]2)cc1NC(=O)c1sc2ccccc2c1Cl | 17.5 | 58.3% (active) |
| O=C(Nc1nc(-c2ccncc2)cs1)C1COc2ccccc2O1 (configuration not stated) | -38.7 | 50.4% (active) |
| Cc1cccc(-c2cnc(C(O)c3ccc4ccccc4c3)[nH]2)c1 (configuration not stated) | 0.713 | -12.6% (inactive) |
| NC(=O)CSc1nnc(-c2cccc(S(=O)(=O)N3CCOCC3)c2)o1 | 2.86 | 9.91% (inactive) |
